# From the supplement of paper PMC6992640
# ± gives the standard deviation of the averaged measurements.
# Tested on: HCI09 (cells of a triple-negative luminal androgen receptor type breast cancer xenograft)
# Assay: cell viability (% of vehicle); higher = less cytotoxic
# Details: 10 µM; 72 h
# 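Also: PDX cells carrying CMV promoter-driven luciferase, viability read as total photon flux per second by IVIS imaging following D-luciferin, vehicle control 0.1% DMSO.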
row,SMILES,cell viability
1,O=C1NC(=O)[C@@H](c2c[nH]c3ccccc23)[C@H]1c1cn2c3c(cccc13)CCC2 [Tivantinib (ARQ 197)],51.5 ± 4.9
2,CCC1(O)CC2CN(CCc3c([nH]c4ccccc34)C(C(=O)OC)(c3cc4c(cc3OC)N(C)C3C(O)(C(=O)OC)C(OC(C)=O)C5(CC)C=CCN6CCC43C65)C2)C1 (centres undefined) [vinblastine],45.7 ± 42
3,Nc1ccn(C2CCC(CO)O2)c(=O)n1 (centres undefined) [Zalcitabine],102 ± 5.5
4,CCc1nc(N)nc(N)c1-c1ccc(Cl)cc1 [Pyrimethamine],81.6 ± 8.9
5,C=C[C@]1(C)C[C@@H](OC(=O)CSC2C[C@H]3CC[C@@H](C2)N3C)[C@]2(C)[C@H](C)CC[C@]3(CCC(=O)[C@H]32)[C@@H](C)[C@@H]1O (some centres undefined) [Retapamulin],83.2 ± 3.2
6,Nc1ccc(S(N)(=O)=O)cc1 [Sulfanilamide],97.7 ± 18
7,CN(C)CCC(c1ccc(Br)cc1)c1ccccn1.O=C(O)C=CC(=O)O (centres undefined) [Brompheniramine hydrogen maleate],103 ± 1.9
8,O=C1CCC(N2C(=O)c3ccccc3C2=O)C(=O)N1 (centres undefined) [Thalidomide],101 ± 4.3
9,Cc1cccc(-c2nn3c(c2-c2ccnc4ccc(C(N)=O)cc24)CCC3)n1,115 ± 56
10,O=C(CS(=O)Cc1ccco1)NCC=CCOc1cc(CN2CCCCC2)ccn1 (centres undefined) [Lafutidine],107 ± 3.1
11,c1ccc(-c2ccc(C(c3ccccc3)n3ccnc3)cc2)cc1 (centres undefined) [Bifonazole],74 ± 1.6
12,Nc1nccs1 [Aminothiazole],101 ± 3.2
13,NC(=O)N1c2ccccc2C=Cc2ccccc21 [Carbamazepine],94.3 ± 32
14,CN(CC=CC#CC(C)(C)C)Cc1cccc2ccccc12 [Terbinafine],136 ± 70
15,CCCN1CCCCC1C(=O)Nc1c(C)cccc1C.Cl.O (centres undefined) [Ropivacaine hydrochloride monohydrate],105 ± 16
16,NCCCCC(NC(CCc1ccccc1)C(=O)O)C(=O)N1CCCC1C(=O)O.O.O (centres undefined) [Lisinopril dihydrate],106 ± 19
17,Cn1c(=O)cc(N2CCCC(N)C2)n(Cc2cc(F)ccc2C#N)c1=O (centres undefined) [Trelagliptin],112 ± 6.1
18,Nc1ccn(C2CSC(CO)O2)c(=O)n1 (centres undefined) [Lamivudine],94.9 ± 7.3
19,Clc1ccc(C(Cn2ccnc2)OCc2csc3c(Cl)cccc23)c(Cl)c1.O=[N+]([O-])O (centres undefined) [Sertaconazole nitrate],53.6 ± 39
20,O=C(O)c1cc(-c2ccccc2)nc2ccccc12 [Cinchophen],104 ± 7.1

row,SMILES,cell viability
1,CN1CCCC(n2nc(Cc3ccc(Cl)cc3)c3ccccc3c2=O)CC1.Cl (centres undefined) [Azelastine HCl],101 ± 1.3
2,Cc1cc(=O)[nH]c(=S)[nH]1 [Methylthiouracil],94.7 ± 16
3,CC(COc1ccccc1)N(CCCl)Cc1ccccc1.Cl (centres undefined) [Phenoxybenzamine HCl],133 ± 28
4,Cc1cn(C2CC(O)C(CO)O2)c(=O)[nH]c1=O (centres undefined) [Telbivudine],141 ± 78
5,CCCCCCCCCCCCCCCCO [1-Hexadecanol],97.8 ± 12
6,COC(=O)C1=COC(O)C2C(CO)=CCC12 (centres undefined) [Genipin],95.3 ± 6
7,CCOC(=O)CC(=O)N1CCSC1COc1ccccc1OC (centres undefined) [Moguisteine],102 ± 8.2
8,CC(Cc1cc2c(c(C(N)=O)c1)N(CCCO)CC2)NCCOc1ccccc1OCC(F)(F)F (centres undefined) [Silodosin],106 ± 39
9,COc1ccc(CN(CCN(C)C)c2ccccn2)cc1.O=C(O)/C=C\C(=O)O [Mepyramine maleate],88.5 ± 12
10,O=C(O)CCNC(=O)c1ccc(/N=N/c2ccc(O)c(C(=O)O)c2)cc1 [Balsalazide],87.6 ± 1.2
11,COC(=O)CCc1ccc(OCC(O)CNC(C)C)cc1.Cl (centres undefined) [Esmolol HCl],96.2 ± 1.9
12,Cc1ncc([N+](=O)[O-])n1CCO [Metronidazole],90.8 ± 28
13,CCCCc1nc(Cl)c(CO)n1Cc1ccc(-c2ccccc2-c2nnn[n-]2)cc1.[K+] [Losartan Potassium (DuP 753)],106 ± 8.5
14,CC(C)(C)C(=O)C(Oc1ccc(Cl)cc1)n1ccnc1 (centres undefined) [Climbazole],89.7 ± 16
15,Nc1ccc(C(=O)NCC(=O)[O-])cc1.[Na+] [Sodium 4-amiropparaty Hyalrate],122 ± 35
16,Cl.Clc1ccc2nsnc2c1NC1=NCCN1 [Tizanidine HCl],95.5 ± 43
17,Cc1nnc(C(=O)NC(C)(C)c2nc(C(=O)NCc3ccc(F)cc3)c(O)c(=O)n2C)o1 [Raltegravir (MK-0518)],97 ± 18
18,Cc1c(F)cc(C(=O)NC2CC2)cc1-c1ccc(C(=O)NCC(C)(C)C)cn1 [Losmapimod],84.4 ± 21
19,CCCC(C(=O)OCCN(CC)CC)(c1ccccc1)c1ccccc1.Cl [SKF 525A (hydrochloride)],93.8 ± 1.2
